Screens deposited in PubChem by The Scripps Research Institute Molecular Screening Center.
PME-1 inh: PME-1 (human) inhibition. Q9Y570. recombinant PME-1, FP-Rh probe fluorescence polarization. inhibition, % at 5.9 µM. 320,000 compounds, 0.53% hits. AID 2130;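 active means inhibition above the campaign mean of all compounds plus 3 SD, cut at about 26% in these data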;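 further: competitive labeling of PME-1 active site by serine hydrolase directed probe; inhibitors block probe labeling so polarization falls and inhibition rises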
Target sequence (Q9Y570 whole entry, looked up): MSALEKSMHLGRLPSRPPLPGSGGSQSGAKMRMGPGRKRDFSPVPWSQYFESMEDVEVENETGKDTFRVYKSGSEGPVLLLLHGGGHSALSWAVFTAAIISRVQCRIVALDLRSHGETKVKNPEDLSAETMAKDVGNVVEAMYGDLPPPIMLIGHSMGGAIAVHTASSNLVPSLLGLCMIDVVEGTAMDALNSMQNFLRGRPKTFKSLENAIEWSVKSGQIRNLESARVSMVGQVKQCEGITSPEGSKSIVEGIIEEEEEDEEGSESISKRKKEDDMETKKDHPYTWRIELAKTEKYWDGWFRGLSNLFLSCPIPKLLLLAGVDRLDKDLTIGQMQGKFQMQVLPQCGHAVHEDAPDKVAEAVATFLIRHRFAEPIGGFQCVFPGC
PAFAH1B3 inh: PAFAH1B3 (human) inhibition. Q15102. recombinant PAFAH1B3, FP-rhodamine probe, fluorescence polarization. inhibition, % at 3.39 µM. 340,000 compounds, 0.28% hits;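 active means inhibition above the screen-wide average of all tested compounds plus 3 SD, cut at about 25% in these data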
Fam108B inh: blocks mouse Fam108B hydrolase in RBBP9 counter-screen; recombinant Fam108B, FP-Rh probe fluorescence polarization; 300,000 compounds, 0.33% hits; inhibition, % at 9.51 µM;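 active means inhibition above the screen mean inhibition plus 3 SD, computed separately per campaign, cut at about 18% in these data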;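 further: inhibitors lower polarization as less probe binds the enzyme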
PAFAH1B2 inh: PAFAH1B2 (human) inhibition | P68402 | recombinant PAFAH1B2, FP-rhodamine activity probe, fluorescence polarization | inhibition, % at 3.39 µM | 340,000 compounds, 1.2% hits;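 active means inhibition above the mean of all tested compounds plus 3 SD, cut at about 24% in these data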
Target sequence (P68402 whole entry, looked up): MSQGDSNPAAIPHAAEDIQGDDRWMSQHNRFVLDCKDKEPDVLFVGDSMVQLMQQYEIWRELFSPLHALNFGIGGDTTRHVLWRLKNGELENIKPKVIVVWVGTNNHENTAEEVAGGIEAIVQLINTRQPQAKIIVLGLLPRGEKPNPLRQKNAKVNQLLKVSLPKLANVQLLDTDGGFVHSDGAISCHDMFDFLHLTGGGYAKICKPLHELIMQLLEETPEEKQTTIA
PAFAH2 inh: inhibitors of human PAFAH2; AID 492956; recombinant PAFAH2, FP-rhodamine activity probe, fluorescence polarization; Q99487; inhibition, % at 3.39 µM; 340,000 compounds, 0.99% hits;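 active means inhibition above the mean over all tested compounds plus 3 SD, cut at about 30% in these data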;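 further: inhibitors block probe labeling of enzyme so polarization drops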
pPAFAH FP inh: inhibitors of human plasma PAF acetylhydrolase (pPAFAH); Q13093; recombinant pPAFAH, FP-rhodamine probe fluorescence polarization; inhibition, % at 3.39 µM; 330,000 compounds, 1.5% hits;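 active means inhibition above the mean inhibition across the screen plus 3 SD, cut at about 25% in these data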;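 further: inhibitors block binding of the rhodamine activity-based probe so polarization drops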
Fam108b confirm: confirmation of mouse Fam108b serine hydrolase inhibitors. shares compounds with Fam108B inh. recombinant Fam108b, FP-Rh probe fluorescence polarization. inhibition, % at 9.51 µM. 930 compounds, 44% hits. AID 1978;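 active means inhibition above a limit from the primary screen, the mean over all compounds plus 3 SD, cut at about 19% in these data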;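 further: inhibitors free the probe so polarization falls as inhibition rises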
Fam108b inh: mouse ABHD17B inhibition; shares compounds with Fam108B inh; recombinant Fam108b, gel-based ABPP, fluorophosphonate probe; inhibition, % at 20 µM; 260 compounds, 44% hits; in the data active means inhibition above about 40%
pPAFAH FP conf: confirmation of human plasma PAF acetylhydrolase (pPAFAH) inhibitors. inhibition, % at 3.39 µM. 2,300 compounds, 72% hits. shares compounds with pPAFAH FP inh. AID 463230. recombinant pPAFAH, FP-Rh probe fluorescence polarization;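 active means mean inhibition of the triplicate above the hit cutoff set for the earlier primary screen, cut at about 25% in these data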
PAFAH2 confirm: PAFAH2 (human) inhibition, confirmed; shares compounds with PAFAH2 inh; recombinant PAFAH2, FP-rhodamine activity probe, fluorescence polarization; inhibition, % at 3.39 µM; 2,300 compounds, 65% hits;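 active means mean inhibition over three repeats above a set limit taken from the earlier primary screen, cut at about 30% in these data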;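 further: inhibitor blocks binding of rhodamine activity probe so polarization falls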
PAFAH1B3 conf FP: confirmation of human PAFAH1B3 inhibitors; inhibition, % at 3.39 µM; recombinant PAFAH1B3, FP-Rh activity-based probe, fluorescence polarization; shares compounds with PAFAH1B3 inh; 390 compounds, 30% hits;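 active means average inhibition over triplicate runs above the hit cutoff set in the earlier primary screen, cut at about 25% in these data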
Large screens that a line does not name were inactive (follow-up assays come after a bar, where shown); ! = not confirmed by another sample. This is a sample that favours compounds with a hit; in the whole collection about 2.8% have one here.

Cc1cc(OCC(O)CN2CCN(c3ccccn3)CC2)cc(C)c1Cl (centres undefined)	none
CCOC(=O)C1CCN(C(=O)c2cc(S(=O)(=O)N3CCCCCC3)ccc2OC)CC1	none
Cn1c(CC(=O)Nc2ccccc2F)nnc1SCC(=O)Nc1ccccc1Br	none
O=C(N/N=C/c1ccc([N+](=O)[O-])cc1)c1ccccc1OCc1ccccc1	none
O=C(COC(=O)c1ccc[n+]([O-])c1)Nc1ccc([N+](=O)[O-])cc1C(F)(F)F	none (no result: PME-1 inh, Fam108B inh)
Cc1cccc2cc(C#N)c(SCC(=O)Nc3ccccc3N3CCOCC3)nc12	none
CCN(CC)c1ccc(/C=N/NC(=O)c2ccc3nc[nH]c3c2)c(O)c1	PAFAH1B3 inh 26.5, Fam108B inh 22.4 | Fam108b confirm inactive | PAFAH1B3 conf FP inactive
O=C1C(Cl)=C(N2CCC(C(=O)O)CC2)C(=O)c2ccccc21	PAFAH1B3 inh 41.3, Fam108B inh 29.2 | Fam108b confirm 51.8 | Fam108b inh 60.0 | PAFAH1B3 conf FP 32.1
N=C1CCC(=N)c2c1c(O)c1ccccc1c2O	PME-1 inh 64, PAFAH1B3 inh 44, Fam108B inh 39, PAFAH1B2 inh 39, PAFAH2 inh 69, pPAFAH FP inh 64 | Fam108b confirm inactive | pPAFAH FP conf 41
CCCc1ccc(S(=O)(=O)N/N=C(/C)c2ccc3c(c2)OCO3)cc1	none (no result: PME-1 inh, Fam108B inh, pPAFAH FP inh)
COc1cccc(-n2c(SCc3cc(=O)oc4cc(O)c(O)cc34)nc3ccccc3c2=O)c1	Fam108B inh 26.0, PAFAH2 inh 63.6, pPAFAH FP inh 94.4 | Fam108b confirm 46.4 | Fam108b inh 85.0 | pPAFAH FP conf 92.2 | PAFAH2 confirm 54.4
COc1ccc(-n2nc(C(=O)NCC(=O)N3CCC(C)CC3)c3ccccc3c2=O)c(OC)c1	none
Cc1cc(O)c(/C=N/Nc2ccc(Cl)cc2)c(=O)o1	none
Cc1ccc(-c2csc3ncnc(NCCN4CCOCC4)c23)cc1	none
O=[N+]([O-])c1ccc(N/N=C/C=C/c2ccco2)cc1	none
CC1CCCCC1NC(=O)Cc1ccc(S(=O)(=O)N2CCOCC2)s1 (centres undefined)	none
CCc1ccc(OCC(=O)Nc2cc(S(=O)(=O)CC)ccc2O)cc1	none
CCSC1=NSC2=NC(=O)/C(=C\c3coc4ccccc4c3=O)C(=N)N12	Fam108B inh 43.5, PAFAH2 inh 32.6 | Fam108b confirm 46.7 | Fam108b inh inactive | PAFAH2 confirm inactive
Cc1ccc(-c2ccc(/C=C3\C(=O)ON=C3c3ccccc3)o2)c([N+](=O)[O-])c1	Fam108B inh 21.8, PAFAH2 inh 31.7 | Fam108b confirm inactive | PAFAH2 confirm inactive
CCOc1ccc(/C=N/NC(=O)CN2CCCCC2)cc1OCC	none
O=C1C(Cl)=C(Nc2ccc3cn[nH]c3c2)C(=O)c2ccccc21	PME-1 inh 29.0, PAFAH1B3 inh 38.2, Fam108B inh 20.1 | Fam108b confirm 31.3 | Fam108b inh 70.0 | PAFAH1B3 conf FP 27.3
Cc1[nH]n(-c2ccccc2)c(=O)c1N=Nc1ccc2c(c1)OCCO2	none
O=C(NCc1ccco1)c1cccc(Nc2nc3ccc(Br)cc3[nH]2)c1	PAFAH1B3 inh 32.0, Fam108B inh 25.4 | Fam108b confirm inactive | PAFAH1B3 conf FP inactive
Cc1ccc(NC(=O)CSc2nc(N)cc(=O)[nH]2)cc1S(=O)(=O)N1CCCCC1	none (no result: PME-1 inh, Fam108B inh)
COC(=O)c1ccccc1NC1=C/C(=N\S(=O)(=O)c2cccs2)c2ccccc2C1=O	PAFAH1B3 inh 55.0, Fam108B inh 20.2 | Fam108b confirm inactive | PAFAH1B3 conf FP 51.6
O=C(CN1CCN(c2ccccc2F)CC1)NC(=O)NCc1ccccc1	none
Cc1ccsc1C(=O)OCC(=O)N1C(C)CCCC1C (centres undefined)	none (no result: PME-1 inh, Fam108B inh)
O=C(COC(=O)C1=COCCO1)Nc1c(F)cccc1F	none
C=C(CN(C)C)C(=O)c1cc(OC)c(OC)cc1OC	none (no result: PME-1 inh, Fam108B inh, pPAFAH FP inh)
Cc1[nH]n(-c2ccccc2)c(=O)c1N=Nc1c(O)cc(S(=O)(=O)N(C)C)c2ccccc12	PME-1 inh 53.9, PAFAH1B3 inh 27.4, Fam108B inh 75.0 | Fam108b confirm 88.8 | Fam108b inh inactive | PAFAH1B3 conf FP inactive
c1ccc(Nc2nc3ccccc3[nH]2)nc1	pPAFAH FP inh 35.7 | pPAFAH FP conf inactive
CN1C(=O)NC(c2ccccc2[N+](=O)[O-])C2=C1CCCC2=O (centres undefined)	PME-1 inh 84, PAFAH1B3 inh 58, Fam108B inh 68, PAFAH1B2 inh 49, PAFAH2 inh 67, pPAFAH FP inh 72 | Fam108b confirm 24 | pPAFAH FP conf inactive
Cc1c(O)ccc(/C=N/Nc2nc(-c3cccnc3)nc3ccccc23)c1O	PME-1 inh 40, PAFAH1B3 inh 30, Fam108B inh 39, pPAFAH FP inh 42 | Fam108b confirm active | pPAFAH FP conf 46
C=Cc1c(C)c2cc3[nH]c(cc4nc(cc5nc(cc1[nH]2)C(C)=C5CCC(=O)O)C(CCC(=O)O)=C4C)c(C)c3C=C	PAFAH1B3 inh 39.9!, Fam108B inh 46.5, PAFAH2 inh 60.4!, pPAFAH FP inh 97.2 | Fam108b confirm 44.1 | Fam108b inh inactive | pPAFAH FP conf 51.1
CCc1nnc(NC(=O)C2Cc3ccccc3CN2S(=O)(=O)CC)s1 (centres undefined)	none
CSc1ncccc1C(=O)OCC(=O)NC1CCC(C)CC1 (centres undefined)	PAFAH2 inh 36.4, pPAFAH FP inh 51.9 (no result: Fam108B inh) | pPAFAH FP conf inactive
Brc1ccc(-c2csc(Nc3nc(-c4ccc(Br)cc4)cs3)n2)cc1	PAFAH1B3 inh 33.7, Fam108B inh 50.2 | Fam108b confirm 33.7 | Fam108b inh 85.0 | PAFAH1B3 conf FP inactive
O=c1oc(-c2ccccc2NS(=O)(=O)c2ccccc2)nc2ccccc12	Fam108B inh 20.9, PAFAH2 inh 77.3 | Fam108b confirm inactive | PAFAH2 confirm 67.2
O=C(Nc1ccc(Oc2ccc(NC(=O)Nc3ccccc3Cl)cc2)cc1)Nc1ccccc1Cl	Fam108B inh 58.0, PAFAH2 inh 55.2 | Fam108b confirm 58.7 | Fam108b inh inactive | PAFAH2 confirm inactive
Cc1ccc(C(C)C)c(OCc2ccc(C(=O)N/N=C/c3ccc(O)cc3O)cc2)c1	PME-1 inh 35.4, PAFAH1B3 inh 41.9, Fam108B inh 28.1 | Fam108b confirm inactive | PAFAH1B3 conf FP 25.9
Oc1ccc(Cl)cc1CNc1cccc2cccnc12	PAFAH1B3 inh 28.3, Fam108B inh 20.8 | Fam108b confirm inactive | PAFAH1B3 conf FP inactive
O=C(Nc1ccccc1)Nc1cccc(Cl)c1Cl	none
NS(=O)(=O)c1ccc(N/N=C/c2ccccc2C(=O)O)c([N+](=O)[O-])c1	none
